# Assay results reported in ChEMBL document CHEMBL3988442, “University of Dundee, Small-Polar-MMV Screening Library” (2021).
# For some assays here: Entries with a potency or affinity are not part of this list.
# Tests used:
# Design in all cases: scale not given: direction of the effect not stated beside the values
# [1] = target: Protein translocase subunit SecA (Escherichia coli (strain K12)) (UniProt P10408); assay: Assay to Identify E. coli SecA ATPase Inhibitors; assay type: functional; conditions: 30 µM
# Chain of Protein translocase subunit SecA (Escherichia coli (strain K12)) (P10408 whole entry): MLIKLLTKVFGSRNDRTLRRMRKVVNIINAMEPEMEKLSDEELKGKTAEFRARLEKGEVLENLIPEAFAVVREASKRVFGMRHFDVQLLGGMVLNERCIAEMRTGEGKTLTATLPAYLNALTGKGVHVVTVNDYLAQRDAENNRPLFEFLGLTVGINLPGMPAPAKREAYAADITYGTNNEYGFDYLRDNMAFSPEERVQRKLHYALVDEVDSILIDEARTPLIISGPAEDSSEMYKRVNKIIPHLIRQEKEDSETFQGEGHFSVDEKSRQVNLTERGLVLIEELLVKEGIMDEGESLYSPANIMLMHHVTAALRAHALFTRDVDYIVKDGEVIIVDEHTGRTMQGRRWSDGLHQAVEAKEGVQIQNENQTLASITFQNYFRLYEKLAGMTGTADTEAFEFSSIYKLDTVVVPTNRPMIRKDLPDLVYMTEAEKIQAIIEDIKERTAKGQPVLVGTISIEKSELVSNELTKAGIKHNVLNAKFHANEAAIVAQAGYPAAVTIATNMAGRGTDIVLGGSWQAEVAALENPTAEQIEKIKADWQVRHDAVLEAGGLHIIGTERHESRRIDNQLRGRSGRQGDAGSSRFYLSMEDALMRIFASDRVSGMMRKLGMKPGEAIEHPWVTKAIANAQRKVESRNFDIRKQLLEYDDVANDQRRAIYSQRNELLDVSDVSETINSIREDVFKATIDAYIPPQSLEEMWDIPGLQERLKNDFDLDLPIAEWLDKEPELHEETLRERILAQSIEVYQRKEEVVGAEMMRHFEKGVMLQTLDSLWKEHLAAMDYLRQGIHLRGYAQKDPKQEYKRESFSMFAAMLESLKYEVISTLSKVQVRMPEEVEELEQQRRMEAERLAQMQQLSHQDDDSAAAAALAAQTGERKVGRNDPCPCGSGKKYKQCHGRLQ
# [2] = target: T1, Ubiquitin-activating enzyme e1, putative (Leishmania donovani (strain BPK282A1)) (UniProt E9BSI1); assay: Leishmania donovani Ubiquitin Activating Enzyme (LdE1); assay type: functional; conditions: 30 µM
# T1 sequence (whole entry): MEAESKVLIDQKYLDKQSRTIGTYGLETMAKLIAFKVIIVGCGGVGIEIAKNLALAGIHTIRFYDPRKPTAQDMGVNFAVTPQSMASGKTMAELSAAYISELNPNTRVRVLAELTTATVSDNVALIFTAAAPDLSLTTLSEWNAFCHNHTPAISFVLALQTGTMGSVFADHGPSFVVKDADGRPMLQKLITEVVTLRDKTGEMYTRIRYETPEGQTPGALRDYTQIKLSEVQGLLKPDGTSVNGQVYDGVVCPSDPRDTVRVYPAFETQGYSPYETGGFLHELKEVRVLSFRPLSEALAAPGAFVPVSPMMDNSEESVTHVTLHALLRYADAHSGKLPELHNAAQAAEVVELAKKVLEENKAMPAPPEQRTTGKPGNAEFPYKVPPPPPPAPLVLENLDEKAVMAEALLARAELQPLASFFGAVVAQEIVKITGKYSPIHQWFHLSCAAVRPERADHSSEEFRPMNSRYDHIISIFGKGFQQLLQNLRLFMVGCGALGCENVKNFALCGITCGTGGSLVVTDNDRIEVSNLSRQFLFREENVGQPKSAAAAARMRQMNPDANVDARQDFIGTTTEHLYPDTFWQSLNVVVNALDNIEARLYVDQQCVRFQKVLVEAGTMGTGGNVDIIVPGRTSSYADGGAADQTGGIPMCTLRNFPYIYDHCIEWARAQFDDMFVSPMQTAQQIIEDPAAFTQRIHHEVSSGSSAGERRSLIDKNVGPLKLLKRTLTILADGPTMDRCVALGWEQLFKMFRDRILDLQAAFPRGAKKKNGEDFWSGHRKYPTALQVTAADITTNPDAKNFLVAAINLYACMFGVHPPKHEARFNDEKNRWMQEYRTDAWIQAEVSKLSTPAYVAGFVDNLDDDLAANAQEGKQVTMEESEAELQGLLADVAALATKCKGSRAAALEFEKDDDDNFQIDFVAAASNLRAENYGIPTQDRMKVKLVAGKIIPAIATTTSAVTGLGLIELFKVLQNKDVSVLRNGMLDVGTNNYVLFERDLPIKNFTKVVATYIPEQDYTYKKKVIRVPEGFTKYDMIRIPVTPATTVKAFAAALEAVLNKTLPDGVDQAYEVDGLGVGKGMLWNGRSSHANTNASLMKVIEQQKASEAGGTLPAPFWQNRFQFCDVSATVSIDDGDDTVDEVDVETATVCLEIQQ
# [3] = target: AMP-activated protein kinase, AMPK (Homo sapiens) (UniProt P54646+O43741+P54619+Q9UGJ0+Q9Y478+Q13131+Q9UGI9); assay: AMP-dependent Kinase enzyme assay. An in vitro enzyme assay that detects ADP turnover that is directly proportional to AMPK activity. This uses naive AMPK that is activated during the assay with MK-8722; assay type: functional; conditions: 30 µM
# [4] = target: Sialic acid-binding Ig-like lectin 9 (Homo sapiens) (UniProt Q9Y336); assay: Hs-Siglec9 ALPHAscreen SOP 20170721; conditions: 10 µM
# Chain of Sialic acid-binding Ig-like lectin 9 (Homo sapiens) (Q9Y336 whole entry): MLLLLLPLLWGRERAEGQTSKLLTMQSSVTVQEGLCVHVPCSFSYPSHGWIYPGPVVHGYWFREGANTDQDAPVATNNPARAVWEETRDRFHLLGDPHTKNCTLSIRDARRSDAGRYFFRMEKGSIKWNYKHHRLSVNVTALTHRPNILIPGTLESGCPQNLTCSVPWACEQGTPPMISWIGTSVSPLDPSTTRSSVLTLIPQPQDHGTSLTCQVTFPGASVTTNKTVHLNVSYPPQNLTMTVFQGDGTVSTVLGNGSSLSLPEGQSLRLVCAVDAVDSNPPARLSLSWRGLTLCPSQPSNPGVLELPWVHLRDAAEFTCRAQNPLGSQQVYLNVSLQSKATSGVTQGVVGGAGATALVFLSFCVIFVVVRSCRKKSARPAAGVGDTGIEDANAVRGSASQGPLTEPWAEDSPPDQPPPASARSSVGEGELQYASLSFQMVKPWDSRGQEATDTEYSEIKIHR
# Trypanosoma cruzi = assay: Trypanosoma cruzi phosphomannomutase and mannose-1-phosphate guanylyltransferase assay; assay type: functional; conditions: 10 µM
# [5] = target: T2, Arginase-2, mitochondrial (Homo sapiens) (UniProt P78540); assay: in vitro enzyme assay to detect the production of urea directly proportional to the activity of Arginase II; assay type: functional; conditions: 33.3 µM; also: in the data most compounds retested in dose-response had high values
# T2 sequence (whole entry): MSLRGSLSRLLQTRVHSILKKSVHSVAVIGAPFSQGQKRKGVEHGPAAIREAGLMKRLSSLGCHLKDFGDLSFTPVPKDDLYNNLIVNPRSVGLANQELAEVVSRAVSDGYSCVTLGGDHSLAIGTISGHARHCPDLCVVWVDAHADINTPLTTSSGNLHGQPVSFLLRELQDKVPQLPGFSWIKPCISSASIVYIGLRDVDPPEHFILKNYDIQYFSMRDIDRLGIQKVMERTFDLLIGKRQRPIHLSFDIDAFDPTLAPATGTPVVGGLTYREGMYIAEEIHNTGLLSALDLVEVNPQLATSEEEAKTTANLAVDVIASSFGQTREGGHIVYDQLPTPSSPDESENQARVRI
# [6] = target: T3, Proteasome subunit beta (Trypanosoma cruzi) (UniProt O96673); assay: Trypanosoma cruzi proteasome chymotrypsin-like activity (TcProtChymo) assay.; also: in the data most compounds retested in dose-response had high values; assay type: functional; conditions: 9.37 µM
# T3 sequence (whole entry): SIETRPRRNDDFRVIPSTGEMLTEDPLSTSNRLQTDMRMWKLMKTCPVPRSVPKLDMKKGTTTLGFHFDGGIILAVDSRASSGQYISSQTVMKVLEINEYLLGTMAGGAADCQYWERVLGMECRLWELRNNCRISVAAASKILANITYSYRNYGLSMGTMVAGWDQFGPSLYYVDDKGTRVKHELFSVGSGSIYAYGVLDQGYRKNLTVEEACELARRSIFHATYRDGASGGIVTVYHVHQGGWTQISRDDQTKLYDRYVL
# Homo sapiens = organism: Homo sapiens; assay: To identify inhibition of the IFN signalling (Jak-Stat) pathway via expression of an eGFP reporter gene under the control of an IFN-stimulated response element (ISRE) containing MxA promoter.; assay type: functional; conditions: 30 µM
# [7] = target: T4, Tyrosyl-tRNA synthetase, putative (Trypanosoma cruzi (strain CL Brener)) (UniProt Q4DSP6); assay: Trypanosoma cruzi tyrosyl tRNA synthetase (TcYRS) _High Tyrosine SOP; assay type: functional; conditions: 30 µM; also: in the data most compounds retested in dose-response had high values
# T4 sequence (whole entry): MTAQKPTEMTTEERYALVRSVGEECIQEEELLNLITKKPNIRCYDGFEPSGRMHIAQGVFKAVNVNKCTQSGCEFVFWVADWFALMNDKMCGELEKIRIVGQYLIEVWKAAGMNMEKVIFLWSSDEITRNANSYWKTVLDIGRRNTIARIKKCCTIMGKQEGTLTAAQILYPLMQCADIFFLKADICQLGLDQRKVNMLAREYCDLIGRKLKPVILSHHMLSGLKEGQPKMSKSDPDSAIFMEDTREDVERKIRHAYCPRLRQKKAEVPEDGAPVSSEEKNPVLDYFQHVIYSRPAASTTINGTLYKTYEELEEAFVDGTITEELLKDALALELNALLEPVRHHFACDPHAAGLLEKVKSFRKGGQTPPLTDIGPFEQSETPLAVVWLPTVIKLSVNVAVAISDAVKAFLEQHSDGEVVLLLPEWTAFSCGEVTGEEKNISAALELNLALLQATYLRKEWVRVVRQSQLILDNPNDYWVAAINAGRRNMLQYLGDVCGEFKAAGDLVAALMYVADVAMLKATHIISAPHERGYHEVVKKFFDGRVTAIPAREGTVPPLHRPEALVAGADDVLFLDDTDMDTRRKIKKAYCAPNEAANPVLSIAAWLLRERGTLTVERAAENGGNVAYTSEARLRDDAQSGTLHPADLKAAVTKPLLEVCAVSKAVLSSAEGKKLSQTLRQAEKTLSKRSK
# [8] = target: T4, Tyrosyl-tRNA synthetase, putative (Trypanosoma cruzi (strain CL Brener)); assay: Trypanosoma cruzi tyrosyl tRNA synthetase (TcYRS) SOP; assay type: functional; conditions: 30 µM
# [9] = target: Chromo domain-containing protein 1 (Saccharomyces cerevisiae (strain ATCC 204508 / S288c) (Baker's yeast)) (UniProt P32657); assay: ScCHD-1 Enzyme Inhibition Assay; assay type: functional; conditions: 30 µM; also: in the data most compounds retested in dose-response had high values
# Chain of Chromo domain-containing protein 1 (Saccharomyces cerevisiae (strain ATCC 204508 / S288c) (Baker's yeast)) (P32657 whole entry, the tested form may be a part): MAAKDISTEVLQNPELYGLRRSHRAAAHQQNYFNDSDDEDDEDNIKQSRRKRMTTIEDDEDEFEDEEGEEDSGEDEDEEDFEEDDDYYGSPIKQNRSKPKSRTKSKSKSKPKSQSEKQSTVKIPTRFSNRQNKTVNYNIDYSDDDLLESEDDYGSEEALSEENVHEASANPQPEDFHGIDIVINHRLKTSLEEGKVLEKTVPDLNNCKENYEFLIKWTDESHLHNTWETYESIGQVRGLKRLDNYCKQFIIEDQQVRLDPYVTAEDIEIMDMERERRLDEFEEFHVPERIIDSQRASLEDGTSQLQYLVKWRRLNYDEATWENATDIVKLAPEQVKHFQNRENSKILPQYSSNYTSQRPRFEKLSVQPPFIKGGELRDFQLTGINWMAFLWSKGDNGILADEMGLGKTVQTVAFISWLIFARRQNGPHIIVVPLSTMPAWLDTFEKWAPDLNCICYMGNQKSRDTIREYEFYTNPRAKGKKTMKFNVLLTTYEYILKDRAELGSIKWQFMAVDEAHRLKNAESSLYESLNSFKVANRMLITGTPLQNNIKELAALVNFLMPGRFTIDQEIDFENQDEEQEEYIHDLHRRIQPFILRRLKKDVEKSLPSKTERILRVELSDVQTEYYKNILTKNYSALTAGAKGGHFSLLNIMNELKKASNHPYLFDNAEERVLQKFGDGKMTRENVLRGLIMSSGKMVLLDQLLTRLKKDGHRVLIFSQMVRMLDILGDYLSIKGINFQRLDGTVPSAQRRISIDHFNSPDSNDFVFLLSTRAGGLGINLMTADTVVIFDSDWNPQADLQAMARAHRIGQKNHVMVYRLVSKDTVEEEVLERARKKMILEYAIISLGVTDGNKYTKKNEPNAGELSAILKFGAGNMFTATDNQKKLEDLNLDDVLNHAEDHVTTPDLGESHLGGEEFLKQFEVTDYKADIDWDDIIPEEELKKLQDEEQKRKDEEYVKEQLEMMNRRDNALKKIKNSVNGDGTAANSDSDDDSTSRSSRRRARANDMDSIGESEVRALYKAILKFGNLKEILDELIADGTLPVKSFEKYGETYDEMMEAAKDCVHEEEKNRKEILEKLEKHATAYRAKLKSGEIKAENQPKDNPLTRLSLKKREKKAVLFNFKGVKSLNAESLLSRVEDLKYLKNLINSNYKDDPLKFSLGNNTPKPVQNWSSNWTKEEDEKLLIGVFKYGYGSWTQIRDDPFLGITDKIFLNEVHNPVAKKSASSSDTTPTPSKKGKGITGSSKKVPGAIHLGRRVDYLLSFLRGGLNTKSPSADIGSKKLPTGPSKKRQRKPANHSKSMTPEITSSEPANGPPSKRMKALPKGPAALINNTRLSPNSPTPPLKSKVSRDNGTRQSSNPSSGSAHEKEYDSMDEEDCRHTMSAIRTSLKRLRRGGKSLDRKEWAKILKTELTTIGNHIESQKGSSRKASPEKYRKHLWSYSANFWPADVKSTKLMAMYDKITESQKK
Compound,Percent Effect [1] [%],Percent Effect [2] [%],Percent Effect [3] [%],Percent Effect [4] [%],Percent Effect (Trypanosoma cruzi) [%],Percent Effect [5] [%],Percent Effect [6] [%],Percent Effect (Homo sapiens) [%],Percent Effect [7] [%],Percent Effect [8] [%],Percent Effect [9] [%]
COc1ccc(CN2CC[C@@H](O)[C@@H]2Cc2ccccc2)cc1,-7.82,-1.33,7.1,-1.98,-0.589,-6.16,0.924,9.5,-3.17,-2.56,-5.37
COc1ccccc1C(O)CNCc1c(C(C)C)nn(C)c1N(C)C (configuration not stated),-5.07,15.6,-1.45,1.4,1.31,1.07,4.9,-5.4,11.7,14.6,-10.1
Cc1ccc(NC(=O)CNc2cccc3c2CCCC3)c(Br)c1,-0.516,0,-8.17,10.7,1.07,27.1,12.3,-16,5.38,6.17,-12.9
Cc1cnn(Cc2cc(F)ccc2F)c1NC(=O)C1COCCO1 (configuration not stated),-7.31,2.67,1.44,22.4,0.876,4.17,5.75,5.83,4.92,13.6,-4.84
CCN(CC)C(=O)c1ccn(COc2ccccc2)n1,-2.87,-4,2.57,5.83,4.32,-2.99,8.5,1.5,5.29,10.3,-0.306
CS(=O)(=O)c1snnc1C1CCN(Cc2ccncc2)CC1,-6.59,4.05,2.28,-0.45,-3.75,-2.09,9.83,23.2,0,1.3,5.8
CCn1ncc2c1C(COC)CN(Cc1ccc(OC)cc1)C2 (configuration not stated),-1.81,5.41,-4.68,14.4,2.44,0.744,3.35,40,2.15,6.17,-11.4
Cc1ccc(N2CCCN(C(=O)C3(C#N)CCCCC3)CC2)nn1,-6.11,5.26,-4.48,3.79,6.39,1.53,0.668,-2.34,5.39,0,-14.5
CN(CCO)C(=O)c1coc(CN2CCN(c3ccccc3F)CC2)n1,-2.04,13.3,-1.48,17.7,-0.0974,49.5,20.2,11.4,6.01,21,97.1
Cn1cc(C(=O)N2CC[C@@H]3[C@@H]2CCN3Cc2cccc(F)c2)cn1,-5,8.11,1.6,-0.0749,0.88,4.14,9.96,-2.6,0,10.3,1.12
CC(C)(C)c1n[nH]c(C2CN(C(=O)c3csnn3)CCO2)n1 (configuration not stated),-8.03,18.4,-1.35,7.53,7.5,1.18,2.4,6.98,6.38,15.6,-19.5
COc1cccc(S(=O)(=O)N2CCn3cnc(COCC4CC4)c3C2)c1,-2.27,2.67,2.22,0.793,0.386,-33.1,3.93,7.62,3.12,5,-4.77
c1cn(Cc2nnc(C3CCN(C4CCOCC4)CC3)n2C2CC2)cn1,-3.73,2.67,-3.77,-0.983,-3.21,0,26.7,21.6,2.73,3.7,-5.45
Cc1ccccc1CNC(=O)CN1CCN(Cc2nccn2C)CC1,-1.84,21.6,-6.67,6.22,2.74,-10.8,18.4,2.02,8.37,25.9,-9.21
COc1c(CNC2CCCOc3ccccc32)c(C)nn1C (configuration not stated),-6.71,5.41,-2.77,4.94,3.81,3.23,8.5,-6.93,6.45,11.1,-1.97
Cc1cc(N2CCN(Cc3ccccc3)CC(O)C2)cc(C)n1 (configuration not stated),-7.08,-2.7,1.17,11.4,-1.74,-3.81,2.07,20.1,-0.529,4.88,-1.99
Cc1cccc(NC(=O)NCCCn2nc3ccccn3c2=O)c1C,-5.55,2.7,-32,-5.5,0.0943,0,-1.26,6.71,8.37,6.17,-9.2
CCc1nccn1C1CCCN(C(=O)c2ccc3nncn3c2)C1 (configuration not stated),-5.07,7.79,-4.63,9.34,5.06,-1.78,2.03,9.22,6.8,19.5,-7.6
CC(=O)Nc1nc(C(=O)N2CCCC2c2ccccc2C)cs1 (configuration not stated),-3.82,10.4,8.63,1.33,-8.24,4.27,3.21,31.4,5.83,9.76,-5.39
COc1ccc(C(CO)NC(=O)Nc2cccc(C#N)c2)cc1 (configuration not stated),-1.84,16.2,-2.87,19.4,3.86,-0.952,15.3,8.24,7.94,17.1,-9.96
Cc1nc(CN(C)C2CCN(CC(=O)N3CCOCC3)C2)no1 (configuration not stated),-3.5,18.9,-5.27,-3.82,-3.62,-3.14,1.98,1.74,5.94,18.3,-3.28
CC(=O)N1CCC(Cc2cnc(-c3c(C)nn(C)c3C)cn2)C1 (configuration not stated),-3.33,0,8.59,5.11,5.71,-8.62,2.2,-21.9,4.25,6.41,-1.12
